Rows were chosen to be rich in hits. Some 8.9% of all compounds tested hit in one or more screens of this group.
SW480 rereplic: induces DNA re-replication in SW480 colon adenocarcinoma cells | Potency, µM (series often up to 46.1 µM), actives largely listed as activators | 340,000 compounds, 1.8% hits | SW480 DNA re-replication, Hoechst DNA content imaging, 48 h; further: nearly all actives have a fitted effect of over 55% in size
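Image-based DNA-content assay: after two days of treatment, nuclei were labelled with the DNA dye Hoechst and imaged, and hits were compounds raising the count of nuclei showing high fluorescence intensity.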
KB-V1 cytotox: kills drug-selected multidrug resistant KB-V1 cells. KB-V1 MDR cells viability, CellTiter-Glo, 72 h. Potency, µM (doses to about 46.1 µM), usual class: cytotoxic. 400,000 compounds, 3.4% hits. AID 1347076; further: nearly all actives have a fitted effect of over 60% in size
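Cytotoxicity via CellTiter-Glo luminescence after 72 h compound exposure at 37 degrees C. Cells: drug-selected KB-V1 line, DMEM phenol-red free plus 10% FBS. Compounds tested at multiple concentrations; normalized data fitted to concentration-effect curves.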
MCF10A rereplic: DNA re-replication induction in MCF 10a cells; MCF 10A DNA re-replication, Hoechst nuclear intensity, 48 h; 350,000 compounds, 2.9% hits; Potency, µM (series often up to 46.1 µM), most hits filed as activators; further: nearly all actives have a fitted effect of over 50% in size
KB-3-1 tox: kills parental KB-3-1 adenocarcinoma cells; KB-3-1 viability, CellTiter-Glo ATP luminescence, 72 h; Potency, µM (top dose mostly 46.1 µM), most hits filed as cytotoxic; 400,000 compounds, 1.4% hits; AID 1347075; further: nearly all actives have a fitted effect of over 60% in size
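Cytotoxicity in the drug-sensitive parental line KB-3-1 was scored as loss of CellTiter-Glo luminescence following 72 h incubation with compound. Values come from curve fitting of normalized concentration-response data.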
DRD3 agonist: D3 dopamine receptor (human) agonism | P35462 | D3R DiscoveRx beta-arrestin cells, luminescence, 90 min | max activation, % | 410,000 compounds, 0.58% hits; in the data active means max activation above about 30%
Target sequence (P35462 whole entry, looked up): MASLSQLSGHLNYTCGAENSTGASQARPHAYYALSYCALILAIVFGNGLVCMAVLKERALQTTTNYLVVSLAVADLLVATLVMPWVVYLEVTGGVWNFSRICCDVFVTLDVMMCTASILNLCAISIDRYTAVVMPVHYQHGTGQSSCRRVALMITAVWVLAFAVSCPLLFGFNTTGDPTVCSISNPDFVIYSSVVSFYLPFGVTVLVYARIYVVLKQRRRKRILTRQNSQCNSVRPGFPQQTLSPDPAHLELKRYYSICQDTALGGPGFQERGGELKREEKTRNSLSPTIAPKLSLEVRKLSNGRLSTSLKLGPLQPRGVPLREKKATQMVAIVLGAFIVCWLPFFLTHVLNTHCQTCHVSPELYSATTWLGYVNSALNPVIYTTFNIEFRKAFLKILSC
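Agonist-mode cell screen: cells plated at 1500/well and incubated overnight at 37 °C, then exposed to library compounds for 90 min at 37 °C. Detection reagent was added for 30–60 min at room temperature, and luminescence was read.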
D3 antag: D3 dopamine receptor (human) antagonism | max response, negative = inhibition, % | 360,000 compounds, 2.5% hits | P35462 | D3R cells, DiscoveRx beta-arrestin luminescence, antagonist mode; hits give low values; in the data active means max response below about -50%; inconclusive means no clear call, values can overlap the other calls
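Cells plated overnight at 1500 cells/well, then exposed to library compounds with dopamine controls for 90 minutes at 37 degrees C. DiscoveRx reagent added for 30–60 minutes at room temperature; luminescence read, quantitative HTS format.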
Of the large screens only hits and unclear results are named; the others gave an inactive call. Unless noted, the call rests on the fitted dose curve; in most records, active means well fitted curve in the direction sought with a large enough effect; inconclusive means small, poorly fitted or top-dose-only effect, or another doubt; inactive means no such curve, though single readings can be large; an effect the other way counts as inactive or inconclusive.

COc1ccc(-c2cc(-c3ccc(Cl)cc3)c(C#N)c(SCC(=O)O)n2)cc1	MCF10A rereplic 16µM
Cc1ccc(CNC(=O)Cc2coc3cc(C)cc(C)c23)cc1	none (no result: SW480 rereplic, MCF10A rereplic, D3 antag)
O=C(CNS(=O)(=O)c1ccc(F)cc1)N1CCCC1	MCF10A rereplic inconclusive
COCCCNc1nc2c(-c3cccc(C)c3)nnn2c2ccccc12	MCF10A rereplic 13µM
Cc1cc(S(=O)(=O)NCc2ccc(N3CCN(C)CC3)cc2)c(C)s1	MCF10A rereplic inconclusive, D3 antag -63
O=c1c2ccccc2n(CC(O)CN2CCCCC2)c2ccccc12 (configuration not stated)	SW480 rereplic 7.3µM, KB-V1 cytotox inconclusive, MCF10A rereplic 21µM
CCOC(=O)CC1Sc2ccccc2NC1=S (configuration not stated)	none
CC(/C=C/c1ccccc1)=N\NC(=S)NC(C)C	none
Cc1ccc(OCCSc2nc(NC(C)C)nc(NC(C)C)n2)cc1	KB-V1 cytotox inconclusive, MCF10A rereplic 13µM
C[C@H]1CNC(=O)c2c(C(=O)Nc3ccc(CNC(=O)OC(C)(C)C)cc3)ncn21	KB-V1 cytotox inconclusive, DRD3 agonist 34.0 (no result: SW480 rereplic, MCF10A rereplic)
Nc1nn(-c2ccccc2)c(N)c1N=Nc1cccc(F)c1	SW480 rereplic 5.8µM, KB-V1 cytotox inconclusive, MCF10A rereplic 3.7µM, KB-3-1 tox 5.8µM
CCCCNC(=O)C(CC)Sc1nnc(-c2cccc(F)c2)c(-c2cccc(F)c2)n1 (configuration not stated)	KB-V1 cytotox inconclusive (no result: SW480 rereplic, MCF10A rereplic, D3 antag)
CSC1=NC(C(Cl)(Cl)Cl)N=C(c2ccc(C)cc2)N1 (configuration not stated)	SW480 rereplic inconclusive, KB-V1 cytotox 1.3µM, MCF10A rereplic 1.8µM, KB-3-1 tox 1µM
CON/C=N/C(=S)Nc1ncc(C(F)(F)F)cc1Cl	none
N=c1c(C(=O)NCc2ccco2)cc2c(=O)n3ccccc3nc2n1CC1CCCO1 (configuration not stated)	SW480 rereplic inconclusive, MCF10A rereplic inconclusive
COc1ccccc1NC(=O)C(C)N(C)Cc1ccc(Cl)s1 (configuration not stated)	SW480 rereplic inconclusive
O=C1c2ccccc2S(=O)(=O)c2cc(C(=O)N(c3ccccn3)c3ccccn3)ccc21	KB-V1 cytotox 15µM
CCn1c(SCC(=O)N2CCCc3ccccc32)nnc1-c1ccco1	none
CCOc1ccc2nc(-c3ccccc3)nc(SCC(=O)OC)c2c1	MCF10A rereplic inconclusive
O=C(c1ccc2c3c(cccc13)CC2)C1CCCN(Cc2cccnc2)C1 (configuration not stated)	none
CCNc1nc(NCC)nc(SCCOC(=O)Nc2ccc(Cl)cc2Cl)n1	MCF10A rereplic 18µM
CNc1ccccc1C(C)(C)c1cc(-c2cccc([N+](=O)[O-])c2)no1	SW480 rereplic inconclusive, MCF10A rereplic inconclusive
Cc1ccccc1NC(=O)c1ccc2nc(Cc3ccccc3)oc2c1	none (no result: SW480 rereplic, MCF10A rereplic, D3 antag)
CCOc1ccc(CCNC(=O)CSc2nc3ccccc3nc2Cc2ccc(C)cc2)cc1OCC	none (no result: SW480 rereplic, MCF10A rereplic, D3 antag)
Cc1ccc(NC(=O)c2nc[nH]c2C(=O)N2CCN(C(=O)OC(C)(C)C)CC2)cc1	MCF10A rereplic inconclusive
CCc1ccc2oc(C(=O)Nc3cccc(Cl)c3C)cc(=O)c2c1	none (no result: SW480 rereplic, MCF10A rereplic, D3 antag)
CCN(CC)C(=O)CSc1nnc(-c2ccccc2)o1	SW480 rereplic inconclusive, MCF10A rereplic 5.2µM
O=c1[nH]c2c(-c3nc(-c4ccc(F)cc4)cs3)c(O)cn2c2ccc(Br)cc12	none (no result: SW480 rereplic, MCF10A rereplic, DRD3 agonist, D3 antag)
O=C1CCc2cc(Cl)c(S(=O)(=O)Nc3ccc(Cl)c(Cl)c3)cc2N1	none (no result: SW480 rereplic, MCF10A rereplic, DRD3 agonist, D3 antag)
Cn1c(-c2ccccc2)c(CCO)c2ccccc21	KB-3-1 tox inconclusive
N#Cc1c(-c2ccccc2)ccn(Cc2ccccc2Cl)c1=O	MCF10A rereplic inconclusive, D3 antag -50.7
Cc1ccc2ncc(C(=O)NCc3ccccc3Cl)c(=O)n2c1	none (no result: SW480 rereplic, MCF10A rereplic, D3 antag)
Cc1ccc(S(=O)(=O)Nc2ccc3c4c(cccc24)CC3)c(C)c1	SW480 rereplic inconclusive, KB-V1 cytotox 21µM, MCF10A rereplic inconclusive, KB-3-1 tox inconclusive, D3 antag inconclusive
Cc1ccc(N2CCN(C(=O)CCS(=O)(=O)c3cc4c(cc3Cl)NC(=O)CO4)CC2)c(C)c1	none (no result: SW480 rereplic, MCF10A rereplic, D3 antag)
COc1ccc(C(=O)CSc2nc(-c3ccccn3)nc(C)c2Cl)cc1	SW480 rereplic inconclusive, MCF10A rereplic inconclusive, D3 antag -60
CCOC(=O)C1CCCN(C(=O)c2ccccc2SCCOC)C1 (configuration not stated)	SW480 rereplic inconclusive, MCF10A rereplic 20.6µM
Cc1ccc(Cl)cc1NC(=O)c1ccc2nc(CCc3ccccc3)oc2c1	none (no result: SW480 rereplic, MCF10A rereplic, D3 antag)
Cn1cc(/C=C/c2ccnc3ccccc23)c2ccccc21	KB-3-1 tox inconclusive (no result: SW480 rereplic, MCF10A rereplic, DRD3 agonist, D3 antag)
CC(C)n1[nH]c2ccccc2c1=O	KB-3-1 tox inconclusive, D3 antag -66.0 (no result: SW480 rereplic, MCF10A rereplic)
C=CCc1ccccc1OCC(O)CN1CCN(c2ccccc2F)CC1 (configuration not stated)	D3 antag inconclusive
O=C(Nc1nc(-c2cccc3ccccc23)cs1)c1cnccn1	SW480 rereplic inconclusive, KB-V1 cytotox inconclusive, MCF10A rereplic 18µM
COc1cc(C2c3cc4c(cc3CC3COC(=O)N32)OCO4)cc(OC)c1OC (configuration not stated)	SW480 rereplic 1.16µM, KB-V1 cytotox 2.06µM, MCF10A rereplic 1.3µM, KB-3-1 tox 0.731µM
COc1cccc(C(=O)Oc2cc3c4c(c2)C(C)=CC(C)(C)N4C(=O)C3=O)c1	SW480 rereplic 4.1µM, MCF10A rereplic inconclusive, D3 antag inconclusive
CCC(C)NCCOCCOc1ccc(Cl)c2ccccc12 (configuration not stated)	SW480 rereplic inconclusive, KB-V1 cytotox inconclusive, MCF10A rereplic inconclusive, KB-3-1 tox inconclusive, D3 antag -56
Cn1c(=O)c2c(nc(NCCCN3CCOCC3)n2Cc2ccc(Cl)cc2)n(C)c1=O	none
O=C(CCCCCCCC(=O)c1ccccc1)c1ccccc1	none

Bioassay records as filed in PubChem.
